Experimental data reported in the supplement of paper PMC7156485.
± gives the standard deviation of the averaged measurements.
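Also: TDF denotes transformed human dermal fibroblasts of mesenchymal origin.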

These molecules were tested on HCC1569 (assay: cell number relative to DMSO (% of DMSO); higher = more cells (less growth inhibition / toxicity)). Settings: concentration: 10 µM; 24 h.
Outline: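 HCC1569 and TDF cells were seeded at 800 per well in 384-well plates in RPMI with 10% FBS and treated with compounds at 10 µM for 24 h at 37 °C, in triplicate. After fixation in 3.7% formaldehyde, cells were stained with a rabbit anti-H1.0 antibody, an AlexaFluor 647 secondary and DAPI, and six fields per well were imaged at ×10. H1.0 nuclear intensity or cell number is given as percent of the plate control, using the median of replicates, with HCC1569 values smoothed for positional effects.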
`c1ccc(-c2[nH]ncc2-c2ccnc3ccccc23)nc1` was tested, and the cell number was 98. With `COc1cc2c3cc1Oc1c(OC)c(OC)cc4c1C(Cc1ccc(O)c(c1)Oc1ccc(cc1)CC3N(C)CC2)N(C)CC4.Cl.Cl` (stereo not given) the cell number was 90.4. Work on `COc1cc2nc(N3CCN(C(=O)C4CCCO4)CC3)nc(N)c2cc1OC` (stereo not given) [Terazosin] yielded a cell number of 99.9. `CC(COc1ccccc1)N(CCCl)Cc1ccccc1.Cl` (stereo not given) [Phenoxybenzamine.HCl] gave a cell number of 106. For `CC1(C)CC(=O)C2=C(C1)NC(=S)NC2c1cccc(O)c1` (stereo not given), the cell number was 70.7. `COc1ccc2c(c1)CC[C@@H]1[C@@H]2CC[C@]2(C)[C@@H](NCCCCCCN3C(=O)C=CC3=O)CC[C@@H]12.O` gave a cell number of 97.6. Work on `CC(C=CC1=C(C)CCCC1(C)C)=CC=CC(C)=CC(=O)O` [Retinoic Acid] yielded a cell number of 98.1 ± 2.9. In the case of `O=S(=O)(c1cccc2cnccc12)N1CCCNCC1`, the cell number is reported as 107. Molecule `CCCCS(=N)(=O)CCC(N)C(=O)O` (racemic) [DL-Buthionine-[S,R]-sulfoximine] has a cell number of 102. `CCN(CC)CCCC(C)Nc1c2ccc(Cl)cc2nc2ccc(OC)cc12` (stereo not given) [Quinacrine] showed a cell number of 89.3. With `O=C1NC(=O)C(=Cc2ccc(-c3ccc(F)cc3O)o2)S1` the cell number was 97.3. Work on `COc1ccccc1N1CCN(CCCNc2cc(=O)n(C)c(=O)n2C)CC1.Cl` [Urapidil hydrochloride] yielded a cell number of 101. With `NC(=O)c1ccc2[nH]ccc2c1` the cell number was 108. In the case of `CCCCCC(O)C=CC1C(O)CC(=O)C1CC=CCCCC(=O)O` (stereo not given) [Prostaglandin E2], the cell number is reported as 100 ± 2.4. Work on `C[C@H](N[C@@H](CCc1ccccc1)C(=O)O)C(=O)N1CCC[C@H]1C(=O)O.O.O` yielded a cell number of 102. `CCCCCC=CCC=CC=CC=CC(SCC(N)C(=O)NCC(=O)O)C(O)CCCC(=O)O` (stereo not given) [Leukotriene D4] gave a cell number of 106. For `Oc1ccc(Cn2cc[nH]c2=S)cc1` [1-(4-Hydroxybenzyl)imidazole-2-thiol], the cell number was 102. Molecule `CS(=O)(=O)O.O=C1Nc2ccc(-c3cccnc3)cc2C1=Cc1ccc[nH]1` [JAK3 Inhibitor VI] has a cell number of 73. With `CCCCCCCCCCCCCCSCC(=O)O` [Tetradecylthioacetic acid] the cell number was 104. `OCCOc1ccc(/C(=C(/CCCl)c2ccccc2)c2ccccc2)cc1` [2-{4-[(1Z)-4-chloro-1,2-diphenyl-1-butenyl]phenoxy}ethanol] gave a cell number of 101. With `CCCc1cc(=O)oc2c(C(=O)N3CCCc4ccccc43)c(OC)cc(OC)c12` the cell number was 55.5. Work on `COC(C(=O)C(O)C(C)O)C1Cc2cc3cc(OC4CC(OC5CC(O)C(O)C(C)O5)C(O)C(C)O4)c(C)c(O)c3c(O)c2C(=O)C1OC1CC(OC2CC(OC3CC(C)(O)C(O)C(C)O3)C(O)C(C)O2)C(O)C(C)O1` (stereo not given) [Mithramycin A] yielded a cell number of 68.7. `C=C(C)C1CC=C(C(=O)O)CC1` (stereo not given) [Perillic acid] was tested, and the cell number was 102. `COc1cc2ncc(-c3ccccc3)nc2cc1OC` [Tyrphostin AG 1296] was tested, and the cell number was 98.1. For `O=C1NC(=O)C(=Cc2ccc3c(c2)OC(F)(F)O3)S1` [PI 3-KbInhibitor II], the cell number was 100. With `CCCCCC=CCC=CCC(O)C=CC=CCCCC(=O)O` (stereo not given) the cell number was 102. `Cl.O.O.c1ccc2c(c1)CN1CCCC1=N2` [Desoxypeganine] was tested, and the cell number was 101. `CCN(CC)C(=O)c1ccc(Nc2nc(OCC3CCCCC3)c3[nH]cnc3n2)cc1` [Cdk2 Inhibitor IV,                 NU6140] showed a cell number of 73.4. Molecule `COC(=O)C1=C(C)NC(C)=C(C(=O)OC)C1c1ccccc1[N+](=O)[O-]` [Nifedipine] has a cell number of 99.06 ± 0.47. `Cc1cc(=O)oc2cc(O)ccc12` [4-Methylumbelliferone] gave a cell number of 103. `C=CC1CN2CCC1CC2C(O)c1ccnc2ccc(OC)cc12.C=CC1CN2CCC1CC2C(O)c1ccnc2ccc(OC)cc12.O=S(=O)(O)O` (stereo not given) [Quinidine sulfate] showed a cell number of 99. For `O=C(O)CCc1nc(-c2ccccc2)c(-c2ccccc2)o1` [Oxaprozin], the cell number was 104. `O=C(O)CP(=O)(O)O` [Phosphonoacetic acid] was tested, and the cell number was 101. In the case of `COc1cc(C(=O)c2ccc3ncccc3c2)cc(OC)c1OC` [quinolin-6-yl(3,4,5-trimethoxyphenyl)methanone], the cell number is reported as 59.6. Molecule `Oc1cccc(-c2nc(N3CCOCC3)c3oc4ncccc4c3n2)c1` has a cell number of 56.8. With `CC(=O)c1ccc(NC2=C(Cl)C(=O)c3ccccc3C2=O)cc1` [2-(4-acetylanilino)-3-chloronaphthoquinone] the cell number was 17.7. Molecule `Cn1c(=O)c2c(ncn2CC2OCCO2)n(C)c1=O` [Doxofylline] has a cell number of 103. For `CCCCCCCCCCCCCCCCCCOCC(COP(=O)([O-])OCC[N+](C)(C)C)OC(C)=O` (stereo not given), the cell number was 98.8. `O=C1C(=Cc2ccc(O)c(O)c2)Oc2c1ccc(OC1OC(CO)C(O)C(O)C1O)c2O` (stereo not given) [Maritimein] showed a cell number of 99.5. `CCCCCC(O)C=CC1=C(CC=CCCCC(=O)O)C(=O)CC1` (stereo not given) [Prostaglandin B2] was tested, and the cell number was 109.
